High-throughput results from PubChem.
Sampled rows, rich in hits. Any-hit rate of the full collection: about 2.4%.
SENP7 block – blocks the human protease SENP7; recombinant SENP7, Z-RLRGG-aminoluciferin luminescence, 40 min; inhibition, % at 5 µM; 330,000 tested, 1.5% active; Q9BQF6;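 active = inhibition above about 50% at the single test dose, limit read from the data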;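 note: plate controls were DMSO with enzyme for no effect and no enzyme buffer wells for full effect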
SENP6 inh – SENP6 protease inhibition. Q9GZR1. Recombinant SENP6 catalytic domain, aminoluciferin luminescence. inhibition, % at 10 µM. 330,000 tested, 1.8% active;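 active = inhibition above about 50% at the single tested dose, limit read from the data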;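 note: plate controls were DMSO wells with enzyme for no effect and DMSO wells lacking enzyme for full effect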
Platelet DG rel – platelet dense granule release activity. 300,000 tested, 0.22% active. inhibition, %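 (compounds screened at 7.5 µM in platelet-rich plasma)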. human platelet-rich plasma, SFLLRN dense granule ATP release, luminescence. AID 1663;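 active = mean replicate score, as percent of positive control, at or above 50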
SENP8 block-1 – blocks the human protease SENP8. Q96LD8. purified SENP8, Z-RLRGG-aminoluciferin cleavage, luminescence. inhibition, % at 10 µM. 330,000 tested, 1.2% active. AID 2540; in the data active = inhibition above about 50%
Target sequence (Q96LD8 whole entry, looked up): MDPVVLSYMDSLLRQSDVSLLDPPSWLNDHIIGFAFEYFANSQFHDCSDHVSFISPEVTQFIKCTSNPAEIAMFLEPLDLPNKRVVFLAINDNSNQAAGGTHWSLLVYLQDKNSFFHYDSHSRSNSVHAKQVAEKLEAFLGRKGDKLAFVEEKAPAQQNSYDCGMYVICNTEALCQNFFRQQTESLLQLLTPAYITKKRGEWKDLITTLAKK
SENP8 block-2 – inhibitors of human SENP8 protease | recombinant SENP8, Nedd8 substrate fluorescence | inhibition, % at 20 µM | Q96LD8 | 360,000 tested, 0.64% active; in the data active = inhibition mostly above about 40%, no sharp cut-off; inactive = mostly below about 27%
SENP8 conf – confirmation of human SENP8 protease inhibitors | shares compounds with SENP7 block | Recombinant SENP8, Z-RLRGG-aminoluciferin luminescence, 60 min | inhibition, % at 12.5 µM | 6,200 tested, 40% active;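 active = mean inhibition across replicates above about 50%, limit read from the data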
SENP6 conf – human SENP6 inhibition, confirmed | shares compounds with SENP7 block | inhibition, % at 12.5 µM | AID 488915 | recombinant SENP6, Z-RLRGG-aminoluciferin luminescence | 6,200 tested, 58% active
SENP7 confirm – human SENP7 inhibition, confirmed; 6,200 tested, 69% active; shares compounds with SENP7 block; inhibition, % at 12.5 µM; AID 488917; recombinant SENP7, Z-RLRGG-aminoluciferin luminescence, 40 min
Casp3 SENP sel – caspase-3 inhibition (SENP selectivity assay); 6,200 tested, 60% active; inhibition, % at 12.5 µM; purified caspase-3, Z-DEVD-aminoluciferin luminescence, 60 min; shares compounds with SENP7 block;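 active = mean inhibition above about 50%, limit read from the data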;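 note: plate controls were enzyme with DMSO for no effect and wells without caspase-3 for full effect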
Target sequence (P42574 28-227 limits assumed): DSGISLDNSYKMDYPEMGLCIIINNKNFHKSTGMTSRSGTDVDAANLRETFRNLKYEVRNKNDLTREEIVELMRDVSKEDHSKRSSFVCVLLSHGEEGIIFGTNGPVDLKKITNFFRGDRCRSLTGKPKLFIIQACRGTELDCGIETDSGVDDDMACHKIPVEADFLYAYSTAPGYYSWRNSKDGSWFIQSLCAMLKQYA
Luc interf – counter-screen for SENP inhibitors: luminescence interference. shares compounds with SENP7 block. Pre-incubated SENP8/Z-RLRGG-aminoluciferin, luciferase luminescence interference. inhibition, % at 12.5 µM. 6,200 tested, 39% active;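 active = mean inhibition above about 50% when retested at one dose, limit read from the data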;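 note: plate controls were DMSO wells with completed reaction for no effect and substrate without enzyme for full effect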
Starred values were filed as active, the others as inactive; i = inactive; nt = no result given.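 Rule for the calls, unless noted: active = mean inhibition above about 50% in the one-dose retest (limit read from the data); inactive = the rest.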

SMILES	SENP7 block	SENP6 inh	Platelet DG rel	SENP8 block-1	SENP8 block-2	SENP8 conf	SENP6 conf	SENP7 confirm	Casp3 SENP sel	Luc interf
O=c1c(-c2ccc(F)cc2)coc2c3c(ccc12)OCCO3	76*	-12	0	-4	7	12	8	13	16	6
Oc1ccc(N=Nc2ccc(Br)cc2)c(O)c1	89*	99*	18	96*	27	93*	93*	98*	72*	82*
CSc1ccc(/C=N/NC(=O)c2cccs2)cc1	88*	83*	23	74*	-385	26	66*	98*	86*	85*
Cc1cc(C)nc(NC(=O)c2ccc3c(c2)OCO3)c1	80*	71*	17	59*	nt	75*	74*	90*	88*	76*
C[C@H](CO)N1C[C@H](C)[C@@H](CN(C)Cc2ccncc2)Oc2c(NS(=O)(=O)c3ccc(F)cc3)cccc2C1=O	-6	8	nt	-4	-2	nt	nt	nt	nt	nt
CNC(C)C#Cc1ccc2c(=O)c3cc(C)c(C)cc3oc2c1 (stereo not given)	-4	93*	0	67*	-316	33	23	47	30	71*
CCNC(=S)NNC(=O)c1cc(-c2cccc(OC)c2)nc2ccccc12	11	57*	39	41	-56	64*	60*	79*	85*	71*
O=C(Nc1nc2ccccc2[nH]1)c1cccc(F)c1	91*	91*	10	82*	-4	8	84*	98*	92*	33
Cc1cc(N(C)C)ccc1N=Nc1ccc2ncccc2c1	96*	92*	23	92*	24	90*	96*	49	43	56*
Cc1cc(Cl)ccc1NC(=S)NCc1ccc(F)cc1	10	0	-2	2	10	nt	nt	nt	nt	nt
O=C(/C=C/C=C/c1ccccc1)c1ccco1	-8	-1	4	-13	-3	nt	nt	nt	nt	nt
O=c1oc(-c2ccccc2)nc2sc3c(c12)CCC3	88*	91*	-9	20	-72	51*	50	40	64*	29
N#C/C(=C/c1cccs1)c1nc2ccccc2[nH]1	57*	48	2	30	-68	44	48	84*	58*	22
CCCn1c(SCC(=O)Nc2ccc(F)c(Cl)c2)nc(O)cc1=O	5	-4	nt	4	12	nt	nt	nt	nt	nt
Cc1nc2cc(-c3ccccc3)sc2c(=O)n1N	99*	96*	90*	96*	-9	98*	99*	102*	98*	97*
CC(C)OCCCNC(=O)c1cc2c(s1)CS(=O)(=O)C2	98*	4	2	0	8	7	8	5	1	1
CSCC[C@H](NC(=O)OC(C)(C)C)C(=O)N/N=C/c1ccc2nccnc2c1	1	-1	nt	1	-44	nt	nt	nt	nt	nt
COc1ccc2oc(C(=O)Nc3ccc(C)cn3)c(C)c2c1	40	-2	-10	-8	-86	nt	nt	nt	nt	nt
O=C(O)c1cccc(NC(=S)N/N=C/c2ccccn2)c1	77*	48	-12	62*	-7	77*	76*	95*	37	75*
Cc1ccc(O)c(NC(=O)c2cc(-c3cccs3)on2)c1	45	27	5	6	10	nt	nt	nt	nt	nt
C=CCON1C(=O)C(=O)N(OCC=C)[C@H]2CCCC[C@H]21	-7	2	4	8	19	nt	nt	nt	nt	nt
O=S(=O)(Nc1nc2ccccc2s1)c1ccc(Cl)nc1	3	8	2	6	-9	nt	nt	nt	nt	nt
COc1ccc(C(=O)c2ccc(OC)c(Br)c2)cc1Br	10	98*	-4	-2	12	11	7	9	3	4
COc1ccc(C(=O)Nc2ccccc2C(N)=O)cc1	37	65*	5	5	-23	22	19	68*	65*	53*
CC1=C(C(=O)N(C(C)C)C(C)C)CC(CC(=O)NC2CCCC2)C(=O)N1Cc1ccc(F)cc1 (stereo not given)	nt	nt	nt	nt	15	nt	nt	nt	nt	nt
SMILES	SENP7 block	SENP6 inh	Platelet DG rel	SENP8 block-1	SENP8 block-2	SENP8 conf	SENP6 conf	SENP7 confirm	Casp3 SENP sel	Luc interf
O=C(Oc1ccc2ccccc2c1Cl)N1CCCCCC1	53*	76*	-11	54*	20	71*	70*	87*	45	37
Cc1ncoc1C(=O)Nc1ccc(Oc2ccccc2)cc1	56*	62*	2	32	12	51*	46	78*	44	62*
Oc1ccc(C=Nc2cccc3ccccc23)c(O)c1	33	70*	-22	44	-435	-7	2	1	9	1
Cc1ccc(-n2nnc(-c3nccn3C)n2)cc1	87*	84*	-8	86*	-10	90*	90*	100*	97*	90*
CC(C)(C)N1C(=O)Cc2c1nc(N)c1c(N)nc(N3CCCCC3CO)c(C#N)c21 (stereo not given)	94*	93*	-8	97*	i	20	26	9	1	0
NC(=O)c1c(NC(=O)c2ccc(F)cc2)sc2c1CCC2	11	31	-2	-5	-147	nt	nt	nt	nt	nt
NC(=O)c1cccc(-c2noc(-c3ccccc3F)n2)c1	57*	74*	nt	56*	9	4	52*	81*	66*	12
CCCc1[nH]n(-c2nc3ccccc3s2)c(=O)c1C=NCCCN(CC)CC	40	68*	-11	42	13	49	22	33	60*	57*
O=C(CCS(=O)(=O)c1ccc(Cl)cc1)N1CCCc2ccccc21	-9	-16	-7	-1	-18	nt	nt	nt	nt	nt
Cc1ccccc1NC(=S)Nc1cccc2cnccc12	86*	98*	0	88*	-152	16	33	19	10	6
O=c1c2ccccc2oc2ccc(-c3ccc4cc[nH]c4c3)cc12	62*	50*	nt	53*	-18	-10	4	8	3	-2
CC(C)NC(=O)N(C)C[C@H]1Oc2ccc(NC(=O)Nc3ccccc3)cc2C(=O)N([C@@H](C)CO)C[C@@H]1C	2	0	nt	3	9	nt	nt	nt	nt	nt
Cc1cccc(NC(=O)CCS(=O)(=O)c2cccc3nonc23)c1C	-12	7	-8	-8	8	nt	nt	nt	nt	nt
Cc1ccc(C(C(=O)NC2CCCCC2)N(CC2CCCO2)C(=O)CCCC(=O)Nc2ccccn2)cc1 (stereo not given)	-9	-4	-6	-1	5	nt	nt	nt	nt	nt
FC(F)(F)c1cccc(-c2nc(-c3ccncc3)no2)c1	nt	nt	8	nt	18	nt	nt	nt	nt	nt
